These results are taken from PubChem BioAssay AID1568 (National Center for Advancing Translational Sciences (NCATS), 2009).

Results filed as inconclusive are left out. The source made the active and inactive calls. Calls come from the whole dose curve; as a rule, active = well fitted curve in the direction sought with a large enough effect; inconclusive = small, poorly fitted or top-dose-only effect, or effect the other way, or another doubt; inactive = no such curve, though single readings can be large or run the other way.

The nature of the experiment: Cell Viability Secondary Assay to Characterize qHTS Inhibitors of the Interaction of Thyroid Hormone Receptor and Steroid Receptor Coregulator 2. The settings on record: cell viability counter-screen, qHTS titration; series mostly up to 29.9 µM; activity change, negative = cytotoxicity: at the top concentration. An excerpt:
NIH Molecular Libraries Probe Production Network [MLPCN]
NIH Chemical Genomics Center [NCGC]
Assay Provider: R. Kip Guy, St. Jude Children's Research Hospital
Thyroid receptor (TR) regulates many homeostatic processes including basal metabolism, cardiovascular function, body weight, and lipid trafficking. TR modulators are potential therapeutics for obesity and hyperlipidemias but current thyroid analogs have undesirable side effects, particularly cardiac stimulation. This secondary assay characterized selected actives identified in the qHTS for Inhibitors of the Interaction of Thyroid Hormone Receptor and Steroid Receptor Coregulator 2. The human follicular thyroid carcinoma cell line WRO (kindly provided by Dr. M. D. Ringel) stably expresses TRbeta and a luciferase reporter gene fused to TR response element. The effect of compounds on the viability of these cells was assessed by measuring ATP levels. Compounds that reduce cell viability are likely cytotoxic.
NCGC Assay Protocol Summary:
Cells were maintained in RPMI 1640 culture medium supplemented with 10% heat-inactivated FBS, 0.33 mg/ml hygromycin, 0.33 mg/ml geneticin, 50 units/ml penicillin, 50 ug/ml streptomycin. Cells were harvested and resuspended at 330,000 cells/ml in assay medium (50% DMEM 50% F-12 medium without Phenol-Red (Cellgro #16-405-CV), L-glutamine, 10% heat inactivated and charcoal treated FBS, 100 uM non-essential amino acid, 50 units/ml penicillin, 50 ug/ml streptomycin). Cells were dispensed at 10,000 cells/30 ul/well into 384 well plates (Corning 3917) and incubated 12 h at 37 C and 5% CO2. Compounds and T3 (100nM final concentration) were added using a pin tool and plates were incubated 16 h incubation at 37 C and 5% CO2. Following incubation, plates were equilibrated at ambient temperature for 30 min, 20 ul of CellTiter-Glo (Promega) was added and luminescence was detected by an EnVision (PerkinElmer).
On the technique in general: In qHTS, concentration-response curves come from the screen itself.
Regarding `COc1ccc2ccc3c(c2c1)N=CC1(O3)N(C)c2ccccc2C1(C)C` (stereo not given), the “activity change, negative = cytotoxicity” value is -20.7% (inactive). For the compound `Cc1cccc(Cn2c(C(=O)OC(C)C)cc3c2ccn3C)c1`, the “activity change, negative = cytotoxicity” value was -28.9% (inactive). On to `Oc1ccc2ccccc2c1/C=N/c1nccs1`, for which the “activity change, negative = cytotoxicity” value was 0.358% (inactive). For the compound `N/C(Cc1cccc2ccccc12)=N\OC(=O)c1cccs1`, the “activity change, negative = cytotoxicity” value was -11.8% (inactive).

In the case of `COc1ccc2c(c1)-c1nc(/N=C/c3c(O)ccc4ccccc34)sc1CC2`, the “activity change, negative = cytotoxicity” value was -14.7% (inactive). Regarding `Cc1ccc(-c2nc(S(=O)(=O)c3ccc(F)cc3)c(SCC(=O)NCC3CCCO3)o2)cc1` (stereo not given), the “activity change, negative = cytotoxicity” value is 9.56% (inactive). Consider `COc1ccc(C(=O)/C=C/Nc2ccc(S(=O)(=O)Nc3ncccn3)cc2)cc1`, for which the “activity change, negative = cytotoxicity” value was -16.8% (inactive). For `Cn1cc(/C=C2\SC(=S)N(NC(=O)c3ccccc3)C2=O)c2ccccc21`, the “activity change, negative = cytotoxicity” value is 20.4% (inactive).

Turning to `COn1c2c(c3c4nonc4ccc31)CCCC2`, the “activity change, negative = cytotoxicity” value was -9.39% (inactive). On to `O=C(O)/C=C/C(=O)Nc1ccc(SC(F)(F)C(F)(F)C(F)(F)F)cc1`, for which the “activity change, negative = cytotoxicity” value was -13.1% (inactive). `Nc1cccnc1Sc1cc(Cl)c(Cl)cc1Cl`: the “activity change, negative = cytotoxicity” value was 7.87% (inactive). The same measure, in the same setting: in the case of `O=C(/C=C/c1ccco1)NC(=S)Nc1cc(C(F)(F)F)ccc1N1CCOCC1` it was -20.7% (inactive). Take `CCOc1cc(C(c2c(C)[nH][nH]c2=O)c2c(C)[nH][nH]c2=O)ccc1OC(=O)c1cccc([N+](=O)[O-])c1`: the “activity change, negative = cytotoxicity” value is -4.08% (inactive). For the compound `CC(=O)NC1N=C(C)N(c2ccccc2)C1=O` (stereo not given), the “activity change, negative = cytotoxicity” value was 1.59% (inactive). For the compound `C=CCSc1nnc2n(-c3ccccc3OC)c(=O)c3c4c(sc3n12)CCC4`, the “activity change, negative = cytotoxicity” value was -15% (inactive). On the same count and under the same terms, in the case of `CC1=NN(Cc2ccccc2)C(=O)C1` it was 6.13% (inactive); in that of `Cc1cc(N=Cc2c(O)ccc3ccccc23)no1`, -15.4% (inactive); in that of `Cc1nc2c3cc(F)ccc3n(Cc3ccccc3F)c2s1`, -26.7% (inactive). On the same count and under the same terms, in the case of `C=CCNC(=O)/C(C#N)=C/c1c(C)nn(-c2ccc(Cl)cc2)c1Cl` it was -7.83% (inactive). Consider `O=C(O)C1C2C=CC(O2)C1C(=O)Nc1ccc(S(=O)(=O)N2CCc3ccccc32)cc1` (stereo not given), for which the “activity change, negative = cytotoxicity” value was 1.57% (inactive). In the case of `COc1cc(NC(C)CCCN)c2ncccc2c1` (stereo not given), the Potency is 22.4 µM (active). On to `Cc1cc(C)cc(OCC(=O)NCCc2nc3ccccc3[nH]2)c1`, for which the “activity change, negative = cytotoxicity” value is -5.54% [at 59.9 µM] (inactive).

As to `C=CCNC(=O)/C(C#N)=C\c1cc(Cl)c(OCC)c(OC)c1`, the “activity change, negative = cytotoxicity” value was -23.3% (inactive).

Take `O=C(O)/C=C/C(=O)Nc1ccc(OC(F)(F)F)cc1Br`: the “activity change, negative = cytotoxicity” value was -13.9% (inactive).

For `Nc1cc(N)c(OCC(F)(F)F)cc1OCC(F)(F)F`, the Potency is 14.1 µM (active).

Consider `CCOc1cc(N2CCOCC2)c(OCC)cc1NC(C)C(=O)N1CCN(CC)CC1` (stereo not given), for which the “activity change, negative = cytotoxicity” value is -2.87% (inactive). For `C=CC(=O)OCCOc1ccccc1`, the “activity change, negative = cytotoxicity” value was 6.71% [at 120 µM] (inactive). Turning to `CC(=O)c1cccc(NC(=O)COC(=O)c2ccc(S(C)(=O)=O)c([N+](=O)[O-])c2)c1`, the “activity change, negative = cytotoxicity” value is 34.6% (inactive).

Consider `CCCc1nc2c(=O)n(C)c(=O)nc-2n(C)n1`, for which the Potency is 0.794 µM (active). Regarding `CCOC(=O)c1cnc2nc(NCc3ccc(OC)c(OC)c3)[nH]n2c1=O`, the “activity change, negative = cytotoxicity” value is 4.21% (inactive).

For the compound `CCCCOc1ccc(C(=O)CCN2CCOCC2)cc1`, the “activity change, negative = cytotoxicity” value was -16.3% (inactive).

As to `Nc1c(C(=O)NCc2ccco2)c2nc3ccccc3nc2n1CCc1ccccc1`, the “activity change, negative = cytotoxicity” value is -13.6% (inactive). With `N#Cc1c(NC(=O)c2ccccc2Cl)n(Cc2ccccc2)c2nc3ccccc3nc12`, the “activity change, negative = cytotoxicity” value is -24.3% (inactive). Turning to `Cc1c(C#N)c(O)n(CCO)c(=O)c1N=Nc1ccc2c(c1)COC2=O`, the “activity change, negative = cytotoxicity” value was -16% (inactive). As to `Oc1ccc2ccccc2c1C=NC12CN3CCN(CN(C3)C1)C2`, the “activity change, negative = cytotoxicity” value is -2.24% (inactive).

With `CC1(C)CC(=O)C(N=Nc2cccc(S(=O)(=O)N3CCOCC3)c2)=C(O)C1`, the “activity change, negative = cytotoxicity” value was -0.603% (inactive).

As for `Cc1cc2ccccc2n1CCNC(=O)C(C)Oc1ccccc1` (stereo not given), the “activity change, negative = cytotoxicity” value is -12.1% (inactive). In the case of `Cc1cc2c(NC(=O)Nc3ccccc3)cccc2nn1`, the “activity change, negative = cytotoxicity” value was -20% (inactive).

On to `Cc1nnc(SCC(=O)Nc2ccc(N(C)C)cc2)[nH]c1=O`, for which the “activity change, negative = cytotoxicity” value is -0.944% [at 59.9 µM] (inactive). Still for that read-out and setting: in the case of `COC(=O)c1ccccc1-c1ccc(C(c2c(C)[nH][nH]c2=O)c2c(C)[nH][nH]c2=O)o1` it was -2.46% (inactive).
